The values below come from the supplement of paper PMC10127200.

Structures can show the parent of a compound that is named as a salt.

What all share (experiment): Euclidean distance of Cell Painting phenotypic profile (signed KS, 77 features) to DMSO centroid (dimensionless distance); 5 or 10 uM (library dependent); higher = stronger phenotypic change vs DMSO (phenoactivity)
Holding throughout (settings): 48 h

The test system of experiment [1] is 786-O. The method in brief:
(§1)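 Five cancer lines, together with a healthy fibroblast line, received library compounds for 48 h at a library-dependent 10 or 5 uM and 0.1% DMSO final. Harmony then derived 77 features from confocal 20X images (9 fields/well) of the stained cells, scoring each as a signed Kolmogorov-Smirnov statistic against same-plate vehicle wells. After plate-position correction, correlation weighting and replicate averaging at the top dose, phenoactivity was taken as each profile's Euclidean distance to the median vehicle profile.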

Experiment [2] concerns A549. In a few lines: as §1
Experiment [3] has as its system DU145. The method in brief:
as §1

Experiment [4] has as its system FB. In a few lines:
as §1

Experiment [5] has as its system HEPG2. In a few lines: as §1
The test system of experiment [6] is OVCAR4. The method in brief:
as §1

With `CCCCC(F)(F)[C@@]1(O)CC[C@H]2[C@@H](CC(=O)[C@@H]2CCCCCCC(=O)O)O1` [Lubiprostone], the Euclidean distance in experiment [1] stood at 1.06; in experiment [2], 1.09; in experiment [3] it was 1.21; in experiment [4], 1.29; in experiment [5], 0.966; in experiment [6], 1.1.

Turning to `CCOC(=O)c1ccc(N)cc1` [Benzocaine hydrochloride], the Euclidean distance in experiment [1] came to 0.675; in experiment [2], 0.334; in experiment [3], 0.563; in experiment [4], 0.896; in experiment [5], 0.264; in experiment [6], 0.998.

As to `O=C(N/N=C/c1ccc([N+](=O)[O-])o1)c1ccc(O)cc1` [Nifuroxazide], the Euclidean distance was found to be 1.64 in experiment [1]; 1.52 in experiment [2]; 0.846 in experiment [3]; 1.33 in experiment [4]; 2.82 in experiment [5]; 1.2 in experiment [6].

Regarding `Cc1cc(NS(=O)(=O)c2ccc(N)cc2)nc(C)n1` [sulfaisodimidine], the Euclidean distance amounted to 0.897 in experiment [1]; 0.563 in experiment [2]; 0.503 in experiment [3]; 0.948 in experiment [4]; 0.529 in experiment [5]; 0.686 in experiment [6].

For `Cc1cc(O)cc(C)c1Cl` [Chloroxylenol], the Euclidean distance was determined as 0.814 in experiment [1]; 0.825 in experiment [2]; 1.13 in experiment [3]; 0.9 in experiment [4]; 0.668 in experiment [5]; 0.718 in experiment [6].

On to `CCOC(=O)C1=C(COCCN)NC(C)=C(C(=O)OC)C1c1ccccc1Cl` (stereo not drawn) [Amlodipine Besylate], for which the Euclidean distance was determined as 1.08 in experiment [1]; 0.672 in experiment [2]; 0.871 in experiment [3]; 1.18 in experiment [4]; 1.64 in experiment [5]; 1.07 in experiment [6].

For `CCN(CC)CCCC(C)Nc1ccnc2cc(Cl)ccc12` (stereo not drawn) [Chloroquine Phosphate], the Euclidean distance in experiment [1] is 3.74; in experiment [2] it was 3.04; in experiment [3] it was 2.7; in experiment [4] it was 4.77; in experiment [5] it was 3.32; in experiment [6], 3.09.

With `Fc1ccc([C@@H]2CCNC[C@H]2COc2ccc3c(c2)OCO3)cc1` [Paroxetine HCl], the Euclidean distance in experiment [1] came to 1.46; in experiment [2], 1.59; in experiment [3], 1.59; in experiment [4] it was 1.93; in experiment [5] it was 2.28; in experiment [6], 1.54.

`S=c1nc[nH]c2nc[nH]c12` [6-Mercaptopurine (6-MP) Monohydrate]: the Euclidean distance in experiment [1] came to 1.29; in experiment [2], 0.49; in experiment [3] it was 0.673; in experiment [4] it was 0.989; in experiment [5] it was 1.81; in experiment [6], 0.591.

With `CCCSc1nc(N[C@@H]2C[C@H]2c2ccc(F)c(F)c2)c2nnn([C@@H]3C[C@H](OCCO)[C@@H](O)[C@H]3O)c2n1` [Ticagrelor], the Euclidean distance in experiment [1] came out at 0.66; in experiment [2], 1.41; in experiment [3] it was 1.07; in experiment [4], 0.885; in experiment [5] it was 0.977; in experiment [6], 1.37.

`CC(C)NCC(O)COc1cccc2[nH]c3ccccc3c12` (stereo not drawn) [Carazolol]: the Euclidean distance in experiment [1] stood at 1.27; in experiment [2], 0.789; in experiment [3] it was 1.12; in experiment [4] it was 0.974; in experiment [5] it was 1.07; in experiment [6], 1.31.

On to `O=C(N/N=C/c1ccc(O)c(O)c1)c1cc2ccccc2cc1O` [Dynasore], for which the Euclidean distance amounted to 0.917 in experiment [1]; 1.21 in experiment [2]; 0.791 in experiment [3]; 0.928 in experiment [4]; 1.13 in experiment [5]; 0.791 in experiment [6].

On to `CC(C)COc1ccc(CNC(=O)N(Cc2ccc(F)cc2)C2CCN(C)CC2)cc1` [Pimavanserin], for which the Euclidean distance in experiment [1] is 4.02; in experiment [2], 4.29; in experiment [3] it was 3; in experiment [4], 5.4; in experiment [5] it was 5.24; in experiment [6] it was 3.47.

On to `CC1(C)S[C@@H]2[C@H](NC(=O)Cc3ccccc3)C(=O)N2[C@H]1C(=O)O.CCN(CC)CCOC(=O)c1ccc(N)cc1` [Penicillin G Procaine], for which the Euclidean distance came out at 0.821 in experiment [1]; 0.676 in experiment [2]; 0.97 in experiment [3]; 1.38 in experiment [4]; 0.466 in experiment [5]; 1.24 in experiment [6].

For the molecule `CC(=O)OCC(=O)[C@@]12OC(C)(C)O[C@@H]1C[C@H]1[C@@H]3C[C@H](F)C4=CC(=O)C=C[C@]4(C)[C@@]3(F)[C@@H](O)C[C@@]12C` [Fluocinonide], the Euclidean distance came to 1.34 in experiment [1]; 2.13 in experiment [2]; 2.47 in experiment [3]; 1.51 in experiment [4]; 0.846 in experiment [5]; 1.99 in experiment [6].

With `CCCN[C@H]1CCc2nc(N)sc2C1` [Pramipexole], the Euclidean distance in experiment [1] is 1.54; in experiment [2] it was 0.915; in experiment [3], 1.04; in experiment [4], 0.837; in experiment [5] it was 0.869; in experiment [6] it was 1.19.

Turning to `O=c1ncccn1[C@@H]1O[C@H](CO)[C@@H](O)[C@H]1O` [Zebularine], the Euclidean distance in experiment [1] was determined as 1.2; in experiment [2], 1; in experiment [3] it was 0.895; in experiment [4], 0.816; in experiment [5] it was 0.887; in experiment [6] it was 0.492.

Regarding `Cc1c(-c2ccccc2)oc2c(C(=O)OCCN3CCCCC3)cccc2c1=O` [Flavoxate HCl], the Euclidean distance in experiment [1] was determined as 0.908; in experiment [2], 2.27; in experiment [3], 1.73; in experiment [4], 2.91; in experiment [5], 0.927; in experiment [6] it was 1.61.

With `Cc1[nH]c2ccccc2c1CCNCc1ccc(/C=C/C(=O)NO)cc1` [Panobinostat], the Euclidean distance in experiment [1] was found to be 3.44; in experiment [2], 4.4; in experiment [3] it was 4.84; in experiment [4] it was 3.48; in experiment [5] it was 4.4; in experiment [6] it was 3.58.

For the molecule `NS(=O)(=O)c1cc(C(=O)O)c(NCc2ccco2)cc1Cl` [Furosemide], the Euclidean distance in experiment [1] came to 1.62; in experiment [2] it was 0.823; in experiment [3], 1.83; in experiment [4] it was 1.25; in experiment [5], 0.788; in experiment [6] it was 0.747.

For the molecule `CCCC(=O)O[C@]1(C(=O)CO)CC[C@H]2[C@@H]3CCC4=CC(=O)CC[C@]4(C)[C@H]3[C@@H](O)C[C@@]21C` [Hydrocortisone butyrate], the Euclidean distance in experiment [1] came to 1.21; in experiment [2] it was 2.18; in experiment [3], 1.87; in experiment [4], 1.7; in experiment [5] it was 1.87; in experiment [6] it was 2.45.

Regarding `O=c1[nH]cnc2c1ncn2[C@H]1CC[C@@H](CO)O1` [Didanosine], the Euclidean distance in experiment [1] is 1.21; in experiment [2] it was 1.3; in experiment [3], 1.12; in experiment [4], 0.891; in experiment [5] it was 0.649; in experiment [6], 0.793.

Regarding `CC(C)c1onc(-c2c(Cl)cccc2Cl)c1COc1ccc(/C=C/c2cccc(C(=O)O)c2)c(Cl)c1`, the Euclidean distance in experiment [1] amounted to 1.58; in experiment [2], 0.795; in experiment [3], 1.01; in experiment [4], 1.26; in experiment [5], 1.42; in experiment [6], 1.02.
